Screening results deposited in PubChem by National Center for Advancing Translational Sciences (NCATS).
TCR act: Activators of T cell receptors: qHTS campaign; Potency, µM (doses to about 9.22 µM), inactives show at the top dose activation of IL-2 secretion, hits mostly activators; primary human leukocytes, anti-CD3, IL-2 HTRF, 48 h; 330,000 tested, under 10 active; further: % of control where 0% means no effect
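1) Mix primary human leukocytes, a-CD3 beads and compound. 2) Incubate 48 hr. 3) Add HTRF IL-2 reagents (a-IL-2-K, a-IL-2-d2).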
FEN1 inhibitor: qHTS Assay for the Inhibitors of Human Flap endonuclease 1 (FEN1) | P39748 | Recombinant FEN1 flap cleavage, fluorescence, 15 min | Potency, µM (doses to about 114 µM), for the others: top-dose activity change, negative = inhibition, actives largely listed as inhibitors | 0.35% of 390,000 active | AID 588795, 2011; further: potency means the concentration at half of the fitted maximal effect; on the % scale 0 is the no-effect control and ±100 the full control effect; nearly all actives have a fitted effect of over 65% in size
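Concentration–response screening of FEN1 (10 nM): 15 min compound preincubation at room temperature, reaction started with 50 nM substrate and read at 0 and 15 min. Corrected, normalized data were fitted by a four-parameter Hill equation.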
WRN inhibitor: qHTS for Inhibitors of WRN Helicase | Bifunctional 3'-5' exonuclease/ATP-dependent helicase WRN (Homo sapiens), Q14191 | WRN helicase unwinding, fluorescent forked duplex, kinetic | Potency, µM (top dose mostly 114 µM), without a hit: at the top dose activity change, negative = inhibition, actives largely listed as inhibitors | 0.46% of 360,000 active | AID 651768, 2012; further: potency means the concentration at half of the fitted maximal effect; on the % scale 0 is the no-effect control and ±100 the full control effect; nearly all actives have a fitted effect of over 55% in size
Target sequence (Q14191 whole entry, looked up): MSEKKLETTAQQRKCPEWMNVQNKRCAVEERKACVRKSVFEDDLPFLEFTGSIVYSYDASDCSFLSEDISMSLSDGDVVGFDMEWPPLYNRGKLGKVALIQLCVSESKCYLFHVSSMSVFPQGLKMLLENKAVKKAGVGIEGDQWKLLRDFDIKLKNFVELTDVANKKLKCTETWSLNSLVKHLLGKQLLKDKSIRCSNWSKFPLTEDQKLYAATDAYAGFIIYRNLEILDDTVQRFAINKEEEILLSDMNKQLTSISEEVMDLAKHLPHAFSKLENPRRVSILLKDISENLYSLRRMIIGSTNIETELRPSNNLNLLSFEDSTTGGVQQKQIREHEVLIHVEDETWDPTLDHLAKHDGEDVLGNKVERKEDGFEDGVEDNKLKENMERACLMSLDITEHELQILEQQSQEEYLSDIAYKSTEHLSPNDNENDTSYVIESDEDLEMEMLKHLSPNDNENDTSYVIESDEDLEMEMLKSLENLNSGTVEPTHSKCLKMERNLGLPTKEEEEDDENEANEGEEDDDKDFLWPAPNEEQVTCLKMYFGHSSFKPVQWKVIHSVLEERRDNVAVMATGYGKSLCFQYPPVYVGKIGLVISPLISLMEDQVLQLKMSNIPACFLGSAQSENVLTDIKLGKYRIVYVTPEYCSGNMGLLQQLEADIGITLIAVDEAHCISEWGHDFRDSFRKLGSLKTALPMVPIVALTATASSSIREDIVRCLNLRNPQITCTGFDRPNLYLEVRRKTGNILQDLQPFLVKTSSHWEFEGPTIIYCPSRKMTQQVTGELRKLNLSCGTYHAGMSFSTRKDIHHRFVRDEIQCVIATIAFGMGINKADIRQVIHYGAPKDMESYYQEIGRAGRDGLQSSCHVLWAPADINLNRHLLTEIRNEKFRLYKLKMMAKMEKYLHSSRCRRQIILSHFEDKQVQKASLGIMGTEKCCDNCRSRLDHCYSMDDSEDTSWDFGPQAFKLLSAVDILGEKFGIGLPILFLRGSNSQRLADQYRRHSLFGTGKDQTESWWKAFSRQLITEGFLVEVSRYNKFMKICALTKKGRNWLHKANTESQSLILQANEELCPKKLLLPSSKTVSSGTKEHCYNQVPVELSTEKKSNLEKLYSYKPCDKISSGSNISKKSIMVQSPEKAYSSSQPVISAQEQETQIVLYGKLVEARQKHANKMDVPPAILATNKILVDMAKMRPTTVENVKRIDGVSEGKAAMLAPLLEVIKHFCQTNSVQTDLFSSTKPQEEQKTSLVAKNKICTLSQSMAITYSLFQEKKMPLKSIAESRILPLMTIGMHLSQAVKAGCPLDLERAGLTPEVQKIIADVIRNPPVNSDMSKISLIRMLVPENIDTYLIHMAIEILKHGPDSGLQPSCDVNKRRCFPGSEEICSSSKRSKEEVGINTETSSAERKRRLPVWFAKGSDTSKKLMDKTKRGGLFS
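Fluorescence dequenching readout, ex 525 nm/em 598 nm, kinetic mode: forked duplex DNA (100 nM final) with adjacent fluorophore and quencher unwound by WRN (20 nM final) with 2 mM ATP. Compound preincubation 15 min, room temperature.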
PLK1 PBD block: qHTS for Inhibitors of PLK1-PDB (polo-like kinase 1 - polo-box domain): Primary Screen; Serine/threonine-protein kinase PLK1 (Homo sapiens), P53350; Plk1 PBD binding of FITC phosphopeptide, fluorescence polarization; Potency, µM, inactives show max response, negative = inhibition, actives largely listed as inhibitors; 2.8% of 360,000 active; further: potency means the concentration at half of the fitted maximal effect; series mostly up to about 57 µM; on the % scale 0 is the no-effect control and ±100 the full control effect; nearly all actives have a fitted effect of over 65% in size
PI5P4K alpha inh: qHTS for Inhibitors of phosphatidylinositol 5-phosphate 4-kinase (PI5P4K); Phosphatidylinositol 5-phosphate 4-kinase type-2 alpha (Homo sapiens), P48426; PI5P4Kalpha enzyme, ADP-Glo luminescence, 60 min; hits give low values; max response, %; 1.2% of 330,000 active; AID 652105, 2013; active means max response of -50% or lower; inconclusive means between -30% and -50%; inactive means -30% or higher; further: value at the top dose of about 77 µM; on the % scale 0 is the no-effect control and ±100 the full control effect
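Controls without substrate or without enzyme flank wells where PI5P4Kalpha converts substrate using 5 microM ATP (final). Incubation lasts 60 minutes at room temperature; ADP formed is read by ADP-Glo luminescence.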
VDR inh: Inhibitors of the vitamin D receptor (VDR): qHTS | Vitamin D3 receptor (Homo sapiens), P11473 | VDR-SRC2-3 peptide fluorescence polarization, 2 h | Potency, µM, without a hit: max response, negative = inhibition, usual class: inhibitors | 0.93% of 400,000 active; further: potency means the concentration at half of the fitted maximal effect; on the % scale 0 is the no-effect control and ±100 the full control effect
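After 23 nl compound addition and a short centrifugation, plates sat for 2 hours at ambient temperature; polarization of fluorescence then indicated loss of VDR binding to peptide SRC2-3.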
* = called active by the depositor; ? = inconclusive; / = not tested or not shown; ! = a repeat was not active; [ ] = another dose, or the depositor's remark. This is a sample that favours compounds with a hit; in the whole collection about 3.7% have one here. Unless noted, the call rests on the fitted dose curve; in most records, active means well fitted curve in the direction sought with a large enough effect; inconclusive means small, poorly fitted or top-dose-only effect, or another doubt; inactive means no such curve, though single readings can be large; an effect the other way counts as inactive or inconclusive.

SMILES | TCR act | FEN1 inhibitor | WRN inhibitor | PLK1 PBD block | PI5P4K alpha inh | VDR inh
O=C(c1ccccc1)c1ccc(O)c(O)c1O | -2% | ? | 28µM* | 0% | -91* | 8%
CC(Sc1nc(-c2ccccc2)cc(C(F)(F)F)n1)C(=O)O (stereo unspecified) | 11% | -3% | -2%[57.1 µM] | 27µM* | 14 | -23%
Cc1noc(C)c1-c1nc(N(C)Cc2ccco2)c2ccccc2n1 | / | / | / | / | / | 28µM*
O=C(COC(=O)/C=C/c1ccc(Cl)cc1Cl)Nc1cccc(S(=O)(=O)NC2=NCCC2)c1 | / | / | -1%[11.6 µM] | 2% | -75* | /
Cc1cccc(NS(=O)(=O)c2ccc3c(c2)CCN3C(=O)C2CCC2)c1 | / | -21% | / | / | / | -21%
O=C(/C=C/c1ccc(NC(=O)c2ccccc2-c2ccccc2C(=O)O)cc1)c1ccccc1 | / | -2% | ? | -16% | -18 | 20µM*
COC(=O)NC(c1ccc2c(c1)OCO2)C(C(=O)OC)C(=O)OC (stereo unspecified) | / | / | / | / | / | 1%
COc1cc(/C=C(\C#N)c2nc3ccc(C)cc3[nH]2)c([N+](=O)[O-])cc1OC | 1% | -8% | 8%[57.1 µM] | -1% | -25 | -24%
CC1=NN(c2ccc(Br)cc2)C(=O)/C1=C/c1cccs1 | -4% | ? | -34% | 8.4µM* | 24 | ?
CCOc1ccc(NC(=S)Nc2ccc3nsnc3c2)cc1 | 17%[46.1 µM] | -31% | -5%[11.6 µM] | 27µM* | -12 | 79µM*
CC1=C(/C=C/C(C)=C/C=C/C(C)=C/C(=O)O)C(C)(C)CCC1 | 3% | -14% | -1% | ? | -1 | 45µM*!
CC(=O)c1ccc(OCCCC(=O)n2nnc3ccccc32)cc1 | 2% | 5% | 4% | 21µM* | -1 | ?
COC1=C(N)C(=O)c2nc(-c3nc(C(=O)O)c(C)c(-c4ccc(OC)c(OC)c4O)c3N)ccc2C1=O | -15% | 4µM* | ? | -26% | -12 | 14µM*
CCOc1cccc(-c2nc3ccccc3c(=O)o2)c1 | / | -24% | / | / | / | -18%
O=C(O)CN1C(=O)/C(=C\c2cc(Br)ccc2OCc2ccccc2Cl)SC1=S | -3% | ? | 56µM* | 17µM* | 0 | ?
CC1(C)CC(=O)C2=C(C1)NC(SCC(N)=O)=C(C#N)C21CCCCC1 | 4% | -4% | 1% | -17% | -11 | 1%
CC(=O)N[C@@H](CCCNC(=N)N)C(=O)N[C@H](CC1CCCCC1)C(=O)N[C@@H]1CCC2SC[C@@H](C(=O)N[C@H](CCCNC(=N)N)C(=O)N[C@H](Cc3ccc(Cl)cc3)C(N)=O)N2C1=O (stereo partly specified) | / | / | / | / | / | 2%
Cc1ccc(NC(=O)CN2C(=O)N/C(=C/c3cc(C)n(-c4ccc(C(=O)O)cc4)c3C)C2=O)cc1 | -2% | -10% | -7%[11.6 µM] | -29% | -53* | -6%
CCOc1ccc(C(C)=O)cc1N1C(=O)C2C3C=CC(O3)C2C1=O (stereo unspecified) | 0% | -3% | -10% | 27µM* | / | 22µM*
COc1ccc(Cn2ccc3nc(C)c(C(=O)Nc4ccc(OC)cc4)cc3c2=O)cc1 | / | 13% | / | / | / | 8%
CC(C)Oc1cccc(C(=O)C2CCCN(C(=O)CCc3cnn(C)c3)C2)c1 (stereo unspecified) | -2% | 7% | ? | -2% | 7 | -14%
Cc1nc2c(C)cccc2cc1C(=O)N/N=C/c1ccc(N(C)C)cc1 | / | 4% | -6% | 1% | / | -2%
CCCCCCCCCC[n+]1ccc(/C=C/c2c(C)[nH]c3ccccc23)c2ccccc21 | / | 45µM* | / | / | / | /
Cc1ccc(N2C(=O)C3C4C=CC(CNC(=S)N5CCN(c6ccccn6)CC5)(O4)C3C2=O)cc1 (stereo unspecified) | -3% | 8% | -7% | -16% | -20 | 79µM*
CCCCCC1NC(=O)NC1CCCCCC(=O)O (stereo unspecified) | 2% | -3% | 10% | 0% | -4 | 3%
CCOC(=O)c1c[nH]c2c(C)ccc(Cl)c2c1=O | 0% | 2% | -22% | 19µM* | -24 | 79µM*
COC(=O)[C@H](C)NC(=O)NCCC1=CCCCC1 | -1% | 12% | -16% | 30µM* | -11 | -25%
